Values without a mark were called inactive. Active and inactive are the calls of the source. Rule as the data show it, unless noted: active = inhibition above about 36%; inactive = the rest.

In assay [1] the test system is transactivating tegument protein VP16 (Human herpesvirus 1). Briefly: compounds suppressing VP16-driven luciferase signal – cell-based, luminescence, single concentration, counter-screen for SRC2 inhibitor project (AID 652007). The conditions noted are these: cell-based VP16 transactivation luciferase reporter, at 8.9 µM, stronger effect = higher value.
The target in assay [2] is Nuclear receptor coactivator 2 (Homo sapiens) (UniProt Q15596). In words: inhibition of GAL4-SRC2 driven luciferase expression – cell-based, luminescence, HEK293, triplicate, confirmation (AID 652008;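 active = mean inhibition above 46.5%, the solvent-only control mean plus 3 SD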;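 also: 0% = DMSO-treated cells and 100% = Gossypol at 36 µM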). The note with it: HEK293 GAL4-SRC2 luciferase reporter, at 8.9 µM, stronger effect = higher value.
Nuclear receptor coactivator 2 (Homo sapiens), sequence (Q15596 whole entry, looked up, the tested form may be a part): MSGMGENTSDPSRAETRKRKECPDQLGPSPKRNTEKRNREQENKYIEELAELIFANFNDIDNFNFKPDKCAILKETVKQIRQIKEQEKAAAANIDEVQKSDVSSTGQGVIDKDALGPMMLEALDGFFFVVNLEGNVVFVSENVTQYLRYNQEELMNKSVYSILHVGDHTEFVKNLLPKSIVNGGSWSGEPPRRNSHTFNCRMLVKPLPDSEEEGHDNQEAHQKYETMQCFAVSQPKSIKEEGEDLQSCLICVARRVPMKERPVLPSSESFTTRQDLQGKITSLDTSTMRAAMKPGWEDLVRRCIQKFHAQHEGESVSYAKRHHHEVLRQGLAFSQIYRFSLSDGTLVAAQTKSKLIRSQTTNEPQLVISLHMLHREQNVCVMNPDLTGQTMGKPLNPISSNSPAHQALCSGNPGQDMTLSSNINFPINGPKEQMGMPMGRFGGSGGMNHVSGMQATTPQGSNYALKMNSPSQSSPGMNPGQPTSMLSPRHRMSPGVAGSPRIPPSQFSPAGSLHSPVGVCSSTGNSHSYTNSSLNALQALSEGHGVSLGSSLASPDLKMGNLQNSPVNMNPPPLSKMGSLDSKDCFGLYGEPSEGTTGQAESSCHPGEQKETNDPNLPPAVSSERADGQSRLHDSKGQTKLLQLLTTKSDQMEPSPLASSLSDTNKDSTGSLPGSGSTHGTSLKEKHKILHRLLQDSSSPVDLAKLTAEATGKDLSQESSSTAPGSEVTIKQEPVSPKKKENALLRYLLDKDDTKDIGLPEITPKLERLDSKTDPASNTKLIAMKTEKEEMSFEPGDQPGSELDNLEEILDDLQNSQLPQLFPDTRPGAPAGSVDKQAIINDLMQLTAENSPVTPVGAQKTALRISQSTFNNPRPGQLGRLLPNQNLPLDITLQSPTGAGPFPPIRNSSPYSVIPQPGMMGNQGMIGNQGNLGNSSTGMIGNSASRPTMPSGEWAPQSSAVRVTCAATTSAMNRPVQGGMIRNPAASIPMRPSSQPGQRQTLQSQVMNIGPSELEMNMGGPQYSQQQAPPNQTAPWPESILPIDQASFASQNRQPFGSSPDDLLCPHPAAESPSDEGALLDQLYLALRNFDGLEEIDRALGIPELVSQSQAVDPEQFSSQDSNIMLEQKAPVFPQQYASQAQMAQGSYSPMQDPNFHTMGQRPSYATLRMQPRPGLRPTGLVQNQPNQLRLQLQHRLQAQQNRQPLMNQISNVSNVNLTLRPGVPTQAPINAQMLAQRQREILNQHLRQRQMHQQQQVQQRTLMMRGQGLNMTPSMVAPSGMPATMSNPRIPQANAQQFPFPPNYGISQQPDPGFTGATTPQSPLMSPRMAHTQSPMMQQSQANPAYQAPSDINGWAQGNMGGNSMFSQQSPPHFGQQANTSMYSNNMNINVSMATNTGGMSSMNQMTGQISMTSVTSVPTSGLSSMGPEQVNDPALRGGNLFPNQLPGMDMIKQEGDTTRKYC

Regarding `Nc1nc(CCl)nc(Nc2ccccc2)n1`, the values for the inhibition in assay [1] and in assay [2] were -25.1% and 8.83%, respectively.

As to `Oc1ccc(N=Nc2ccc3c(c2)OCCO3)c2ncccc12`, the figures for the inhibition in assay [1] and in assay [2] were -13.1% and 13.6%, respectively.

`Cc1ccc2c(c1)COc1c3ccc(C(=O)O)cc3nn1-2`: the inhibition in assay [1] is -24.7%; in assay [2], -1.87%.

On to `CCOC(=O)C1CCCCN1C(=O)CCc1c(C)nc2cc(-c3ccccc3)nn2c1C` (stereo not given), for which the figures for the inhibition in assay [1] and in assay [2] were -0.8% and 70.2% (active), respectively.

`CC(C)CCn1cnc2c(sc3nc4c(cc32)CSC(C)(C)C4)c1=O`: the inhibition in assay [1] is -42.3%; in assay [2] it was -11.9%.

In the case of `Cc1cc(=O)c2ccccc2n1Cc1ccccc1`, the inhibition in assay [1] is -10.6%; in assay [2] it was 18.6%.

In the case of `Cn1c(=O)c2c(ncn2CCOc2cccc(Br)c2)n(C)c1=O`, the inhibition in assay [1] was 2.33%; in assay [2], 2.64%.

As to `Nc1ccc(Oc2ccc3c(c2)C(=O)N(CC2CCCO2)C3=O)cc1` (stereo not given), the inhibition is -45.6% in assay [1] and 52.8% (active) in assay [2].

In the case of `CCOc1ccc(-c2cc(CCCC(=O)NCc3ccc(C)cc3)no2)cc1`, the figures for the inhibition in assay [1] and in assay [2] were 31.4% and 60.2% (active), respectively.

Turning to `COc1cc(CNc2ccc3[nH]c(=O)[nH]c3c2)cc(Br)c1OCc1ccc(F)cc1`, the inhibition was 1.78% in assay [1] and 29.9% in assay [2].

As for `COc1cccc(NC(=O)Nc2nnc(CC(=O)Nc3ccccc3)s2)c1`, the inhibition in assay [1] was -11%; in assay [2], 21.1%.

On to `Cn1c(=N)n(CC(=O)c2ccc(F)cc2)c2ccccc21`, for which the inhibition in assay [1] was -28.2%; in assay [2] it was -22.8%.

As to `COc1ccc(NC(=O)Nc2nnc(Cc3ccc(OC)c(OC)c3)s2)cc1`, the inhibition was 4.37% in assay [1] and -0.57% in assay [2].

Regarding `COn1c2c(c3c4nonc4ccc31)CCCC2`, the inhibition was 0.98% in assay [1] and 18.7% in assay [2].

Take `CCCCCc1ccc(-c2ccc(/C=C/C(=O)O)cc2)nc1`: the inhibition in assay [1] was -23.1%; in assay [2], 60.2% (active).

Take `CC(=O)Nc1cc(-c2ccc(C(=O)NC3CC3)cc2)cn2c(-c3cccc(C(F)(F)F)c3)cnc12`: the inhibition in assay [1] is -9.85%; in assay [2] it was -1.25%.

For `Cc1cccc(N2CC(C(=O)NC3CCCCCC3)CC2=O)c1C` (stereo not given), the inhibition is -3.4% in assay [1] and -3.61% in assay [2].

As for `CC(C)[C@H](NC(=O)[C@@H]1Cc2ccccc2CN1)C(=O)Nc1ccc2c(c1)OCCO2`, the inhibition in assay [1] is -21%; in assay [2], -29.4%.

Regarding `Cn1c(=O)c2[nH]c(CCCc3ccc([N+](=O)[O-])cc3)nc2n(C)c1=O`, the inhibition in assay [1] is -19.8%; in assay [2], 5.32%.

For `CC1CCCc2sc3ncn(N)c(=N)c3c21` (stereo not given), the inhibition in assay [1] was -0.69%; in assay [2], 1.19%.

For the compound `Cn1cnnc1SCC(=O)NC1CCCC1`, the inhibition is -4.24% in assay [1] and -19.9% in assay [2].

On to `CN1c2ccccc2C(C)(C)C12C=Cc1cc(O)ccc1O2` (stereo not given), for which the inhibition is -7.85% in assay [1] and 23.8% in assay [2].

Turning to `CC1=CC(C)(C)Nc2ccc(OC(=O)c3cccnc3)cc21`, the inhibition in assay [1] was -32.4%; in assay [2], 39.7%.

For `Cc1ccc(S(=O)(=O)/N=C(\N)c2ccc(F)cc2)cc1`, the inhibition in assay [1] is 5.17%; in assay [2], -14.9%.

On to `CCCOc1ccc(C(=O)C(CN2CCOCC2)c2ccccc2)cc1` (stereo not given), for which the inhibition in assay [1] was 14%; in assay [2], 53.9% (active).

Consider `CCC(C)c1ccc(C(C)NC(=S)NC2CCCCC2)cc1` (stereo not given), for which the values for the inhibition in assay [1] and in assay [2] were -0.76% and 22.8%, respectively.

Turning to `Cc1cc(Cl)c(S(=O)(=O)N2CCN(c3ccccn3)CC2)cc1OCC(=O)NC1CCCCC1`, the inhibition is 10.5% in assay [1] and 16.3% in assay [2].

Consider `Cc1ccc(O)c(/C=N/NC(=O)Cc2ccc(Cl)cc2)c1`, for which the inhibition in assay [1] is -11.1%; in assay [2] it was -13.9%.

Take `CCn1c(Oc2ccccc2)nc2c1c(=O)n(C)c(=O)n2C`: the inhibition in assay [1] is 8.01%; in assay [2] it was 42.6%.

Regarding `N#Cc1c(N)nc2c(c1N)CC(C(F)(F)F)O2` (stereo not given), the inhibition in assay [1] is -1.62%; in assay [2] it was 12%.

In the case of `CCCCN(CCCNC(=S)NCCCc1cnc[nH]1)c1ccc(Br)cn1`, the inhibition in assay [1] is -7.99%; in assay [2] it was 39.1%.

For `COc1cccc(N2CCN(c3ncnc4c3[nH]c3ccccc34)CC2C)c1` (stereo not given), the results for the inhibition in assay [1] and in assay [2] were 63.8% (active) and 12.8%, respectively.

Regarding `CC1=CC(C)(C)Nc2ccc(OC(=O)c3ccco3)cc21`, the inhibition in assay [1] is -20.4%; in assay [2], 31.6%.

Turning to `COc1cc(/C=C2\COC/C(=C\c3cc(OC)c(OC)c(OC)c3)C2=O)cc(OC)c1OC`, the inhibition was 96.8% (active) in assay [1] and 97.7% (active) in assay [2].

For `CNC(=O)c1nnsc1S(=O)(=O)c1ccc(Cl)cc1`, the inhibition in assay [1] and in assay [2] was 49.1% (active) throughout.

Values taken from PubChem BioAssay.
